Most compounds without a hit are left out; they make up all but 1.8% or so of the library.
GSTO1 counter: counter-screen for RBBP9 inhibitors: inhibitors of human GSTO1. inhibition, % at 5.96 µM. recombinant GSTO1, activity-based probe fluorescence polarization. 300,000 tested, 1.1% active;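 active means inhibition above the campaign mean inhibition plus 3 SD, cut at about 35% in these data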
Fam108B inh: counter-screen for RBBP9 inhibitors: inhibitors of mouse Fam108B | recombinant Fam108B, FP-Rh probe fluorescence polarization | inhibition, % at 9.51 µM | 300,000 tested, 0.33% active | AID 1947;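 active means inhibition above the screen mean inhibition plus 3 SD, computed separately per campaign, cut at about 18% in these data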;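 further: inhibitors lower polarization as less probe binds the enzyme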
LYPLA1 inh: counter-screen for PME1 inhibitors: inhibitors of human LYPLA1; O75608; recombinant LYPLA1, FP-Rh probe fluorescence polarization; inhibition, % at 5.9 µM; 320,000 tested, 0.16% active; AID 2174;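 active means inhibition above the mean of all tested compounds plus 3 SD, set per campaign, cut at about 14% in these data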;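 further: inhibitors block serine hydrolase probe labeling of LYPLA1 so polarization falls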
Target sequence (O75608 whole entry, looked up): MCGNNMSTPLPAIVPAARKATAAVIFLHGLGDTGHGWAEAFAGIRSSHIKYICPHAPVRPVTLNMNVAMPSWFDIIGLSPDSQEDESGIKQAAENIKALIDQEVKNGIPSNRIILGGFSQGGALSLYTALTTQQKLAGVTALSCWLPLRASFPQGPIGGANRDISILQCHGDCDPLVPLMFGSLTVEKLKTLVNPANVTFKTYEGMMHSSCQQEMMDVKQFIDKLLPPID
PAD4 FP inh: inhibitors of human PAD4; inhibition, % at 6.36 µM; 330,000 tested, 0.41% active; Q9UM07; AID 485272; recombinant PAD4, RCA probe fluorescence polarization;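 active means percent inhibition above a cutoff equal to the mean of all tested compounds plus 3 SD, cut at about 15% in these data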
LYPLA2 counter: blocks human lysophospholipase 2, a PME1 counter-screen; recombinant LYPLA2, FP-Rh probe fluorescence polarization; inhibition, % at 5.9 µM; 320,000 tested, 0.38% active; O95372;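 active means inhibition above the screen-wide mean plus 3 SD, limit set per campaign, cut at about 26% in these data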
Target sequence (O95372 whole entry, looked up): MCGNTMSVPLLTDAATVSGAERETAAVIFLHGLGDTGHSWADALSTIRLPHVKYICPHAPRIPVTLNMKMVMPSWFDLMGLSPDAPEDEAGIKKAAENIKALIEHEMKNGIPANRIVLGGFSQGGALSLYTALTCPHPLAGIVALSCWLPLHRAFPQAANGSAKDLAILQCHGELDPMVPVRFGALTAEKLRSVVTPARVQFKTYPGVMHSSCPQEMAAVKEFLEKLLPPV
PME-1 primary: PME-1 (human) inhibition; Q9Y570; recombinant PME-1, FP-Rh probe fluorescence polarization; inhibition, % at 5.9 µM; 320,000 tested, 0.53% active; AID 2130;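 active means inhibition above the campaign mean of all compounds plus 3 SD, cut at about 26% in these data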;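 further: competitive labeling of PME-1 active site by serine hydrolase directed probe; inhibitors block probe labeling so polarization falls and inhibition rises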
GSTO1 inh conf: GSTO1 (human) inhibition, confirmation | shares compounds with GSTO1 counter | recombinant GSTO1, probe fluorescence polarization | inhibition, % at 5.96 µM | 2,400 tested, 54% active | AID 2176;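 active means inhibition above the primary screen's cutoff, its mean inhibition plus 3 SD, cut at about 35% in these data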;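 further: loss of polarization as inhibitors block binding of rhodamine sulfonate ester activity probe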
Large screens that a line does not name were inactive (follow-up assays come after a bar, where shown).

CC(=O)c1sc(NC(=O)CCNC(=O)c2ccco2)nc1-c1ccccc1	none
COCCN=c1scc(-c2ccco2)n1/N=C/c1ccc(O)c(O)c1O	GSTO1 counter 69 | GSTO1 inh conf inactive
Cc1ccc(S(=O)(=O)N(C)CC(=O)N2CC(C)OC(C)C2)cc1 (configuration not stated)	none
O=C(CCl)Nc1c2c(nn1-c1ccccc1)CSC2	GSTO1 counter 98 | GSTO1 inh conf 98
O=C(NC1CC2CCCC(C1)N2C(=S)Nc1ccccc1)C1CC1 (configuration not stated)	none
O=C(CCl)Nc1cccc(Oc2ccccc2)c1	GSTO1 counter 71 | GSTO1 inh conf 97
COc1ccc(-c2[nH]ncc2CN2CCN(Cc3cccs3)CC2)cc1F	GSTO1 counter 72 | GSTO1 inh conf inactive
CC[C@]12c3[nH]c4ccc(Cl)cc4c3CCN1C(=O)[C@@H](CC(=O)NCCC1=CCCCC1)C[C@@H]2C(=O)N1CCN(C(=O)C2CC2)CC1	none (no result: GSTO1 counter, Fam108B inh, LYPLA1 inh, LYPLA2 counter, PME-1 primary)
Cn1c2ccc(Cl)cc2c2nc3ccccc3nc21	GSTO1 counter 76 | GSTO1 inh conf inactive
CC(=O)Nc1cc(NC(C)=O)cc(C(=O)OCC(=O)N2CC(C)OC(C)C2)c1 (configuration not stated)	none
Cc1cc(C(=O)CN2C(=O)NC(C)(c3ccccc3)C2=O)c(C)n1CC1CCCO1 (configuration not stated)	none
Cc1cc(C(=O)COc2ccccc2C(N)=O)c(C)n1C	none
O=C(CNC(=O)c1cccnc1)N=Nc1c(O)[nH]c2c(Br)cc(Br)cc12	GSTO1 counter 85 | GSTO1 inh conf 41
C=CCN(CC=C)Cc1c(O)ccc2c1oc(=O)c1ccccc12	GSTO1 counter 55 | GSTO1 inh conf inactive
O=C(Cn1nc(C(F)F)cc1C(F)F)NNC(=S)Nc1ccc([N+](=O)[O-])cc1	none
Oc1c(Cl)cc(Cl)cc1C=Nc1ccc(N2CCOCC2)cc1	none
c1ccc(-c2ccc(C3=Nn4c(Cn5nnc6ccccc65)nnc4SC3)cc2)cc1	GSTO1 counter 56 | GSTO1 inh conf inactive
COc1cc(C2CC(c3cccs3)=NN2C(=O)CCl)ccc1OC(F)F (configuration not stated)	GSTO1 counter 94 | GSTO1 inh conf 97
O=C1NN(c2cccc(Br)c2)C(=O)/C1=C\c1ccc(O)cc1	none
N#CC1(NC(=O)COC(=O)c2cc(O)c3ccccc3c2O)CCCCC1	GSTO1 counter 61 | GSTO1 inh conf 57
N#CC1(NC(=O)COC(=O)c2ccccc2[N+](=O)[O-])CCCCC1	none
Cc1ccccc1C1NC(=O)Cc2ccccc21 (configuration not stated)	none
CCCc1cc(=O)[nH]c(SCC(=O)N(CC)c2c(N)n(Cc3ccccc3)c(=O)[nH]c2=O)n1	none
O=C(O)c1ccc(Nc2cc(Cl)c3nonc3c2[N+](=O)[O-])cc1	none
O=C(OCC(=O)N(CCc1ccccc1)Cc1ccccc1)c1ccccc1NCCO	none
CC(C)OP(=O)(OC(C)C)C1(NS(=O)(=O)c2ccc(Cl)cc2)C=C(Cl)C(=O)C(Cl)=C1	GSTO1 counter 62 | GSTO1 inh conf 44
CSc1cccc(NC(=S)Nc2cc(C)ccc2C)c1	none
CC(C)C(=O)Nc1ccc(C(=O)Nc2nnc(C(C)(C)C)s2)cc1	none
CN1CCN(Cc2cccc(Oc3ccccc3)c2)CC1	none
COc1ccc(Sc2ccc(/C=C3\C(=O)NN(c4ccccc4)C3=O)o2)cc1	GSTO1 counter 42 | GSTO1 inh conf 58
O=C(COC(=O)c1ccc([N+](=O)[O-])s1)NC(=O)NCc1ccccc1	GSTO1 counter 51 | GSTO1 inh conf inactive
CC(=O)Oc1ccc2occ(/C=N/c3cc(=O)[nH]c(=S)[nH]3)c(=O)c2c1	GSTO1 counter 73 | GSTO1 inh conf inactive
COc1cc(CNc2ccc(N3CCCC3)cc2)cc(Cl)c1OC	GSTO1 counter 59 | GSTO1 inh conf 57
O=Nc1ccc(O)c2ncccc12	GSTO1 counter 69 | GSTO1 inh conf inactive
COc1ccc(NC(=O)C(=O)NCCC2CCCCN2S(=O)(=O)c2ccccc2)cc1 (configuration not stated)	none
